Bioassay records (PubChem BioAssay)
Only some compounds are listed: those with a hit (about 9.3% of all), similar ones and a draw of the others.
ELG1 DNA repair = qHTS screen for small molecules that inhibit ELG1-dependent DNA repair in human embryonic kidney (HEK293T) cells expressing luciferase-tagged ELG1; HEK293T ELG1-luciferase reporter, luminescence, 16 h; DNA damage induced by 5-fluorouridine; Potency, µM (top dose mostly 46.1 µM), for the others: at the top dose activity change, negative = inhibition, usual class: inhibitors; 330,000 compounds, 2.3% hits; AID 504467, 2011; also: % is scaled to controls: 0 for no effect and ±100 for the full control effect; nearly all actives have a fitted effect of over 55% in size
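DMSO vehicle served as the neutral condition. Each well held 2,000 cells given 5-fluorouridine plus compound; after 16 hr at 37 °C/5% CO2, ONE-Glo was added and luciferase measured 30 min later.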
SMN2 splice up = qHTS Assay for Enhancers of SMN2 Splice Variant Expression. Potency, µM (series often up to 46.1 µM), inactives show at the highest dose activity change, positive = activation, most hits filed as activators. HEK293 SMN2-luciferase splicing reporter, luminescence, 30-36 h. 210,000 compounds, 2.8% hits. AID 1458, 2008; also: % of control where 0% means no effect; nearly all actives have a fitted effect of over 55% in size
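qHTS luciferase splicing reporter: luminescence rises when SMN2 exon 7 is included in transfected HEK293 cells. Compound exposure lasted 30-36 h at 37C, with 4.5 mM final sodium butyrate as control, followed by a ONE-Glo read.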
ELG1 genotoxic = qHTS screen for small molecules that induce genotoxicity in human embryonic kidney (HEK293T) cells expressing luciferase-tagged ELG1; Potency, µM (series often up to 46 µM), for the others: at the highest dose activity change, positive = activation, usual class: activators; 330,000 compounds, 1.3% hits; HEK293T ELG1-luciferase reporter, luminescence, 16 h; also: % of control where 0% means no effect; nearly all actives have a fitted effect of over 60% in size
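Luminescence read-out: rising ELG1-luciferase signal, reflecting elevated ELG1 protein under genetic stress, flags genotoxic compounds. Cells were treated for 16 hr at 37 °C before ONE-Glo detection.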
NPC1 prom act = qHTS Assay for NPC1 Promoter Activators; Huh7 NPC1 promoter luciferase reporter, 24 h; Potency, µM (titrated, usually from 9.22 µM), inactives show at the top dose activation, most hits filed as activators; 320,000 compounds, 2.4% hits; also: % of control where 0% means no effect; nearly all actives have a fitted effect of over 60% in size
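Readout is luciferase luminescence, reflecting NPC1 promoter activation in stably transfected Huh7 cells after 24 h compound exposure at 37 °C in reduced-serum medium with 10% FBS.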
FLuc modulator = qHTS profiling assay for firefly luciferase inhibitor/activator using purifed enzyme and Km concentrations of substrates (counterscreen for miR-21 project); Luciferin 4-monooxygenase (Photinus pyralis), P08659; purified FLuc, Km substrates, luminescence inhibition; Potency, µM (titrated, usually from 57.5 µM), for the others: at the top dose activity change, negative = inhibition, actives largely listed as inhibitors; 360,000 compounds, 6.9% hits;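 also: plate controls were vehicle for no effect and reference inhibitor for full effect; nearly all actives have a fitted effect of over 55% in size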
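Purified P. pyralis luciferase, 10 nM final, with Km-level 10 uM D-luciferin and 10 uM ATP in 50 mM Tris acetate pH 7.5, 10 mM Mg acetate, 0.01% Tween-20, 0.05% BSA; 6-point qHTS titration about 60 µM downward; luminescence read.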
Rab9 prom act = qHTS Assay for Rab9 Promoter Activators. Potency, µM (titrated, usually from 9.22 µM), inactives show at the top dose activation, negative = inhibition, most hits filed as activators. 320,000 compounds, 2.8% hits. Huh7 Rab9 promoter-luciferase reporter, luminescence, 24 h; also: % of control where 0% means no effect; nearly all actives have a fitted effect of over 60% in size
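Using Huh7 cells stably transfected with Rab9 promoter–luciferase, compounds were incubated 24 h at 37 °C, 5% CO2; luciferase luminescence was read 10 min after reagent addition.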
ELG1 FLuc counter = qHTS screen for small molecules that inhibit ELG1-dependent DNA repair: Hit Confirmation in Cell-Based Luciferin Assay; shares compounds with ELG1 DNA repair; cell-free firefly luciferase luminescence counter-screen, ViewLux; Potency, µM (doses to about 46.1 µM), inactives show at the highest dose activity change, negative = inhibition, most hits filed as inhibitors; 350 compounds, 3% hits; AID 624247, 2012; also: % is scaled to controls: 0 for no effect and ±100 for the full control effect
ELG1-Luc inh = HTS assay for small molecules that inhibit ELG1-dependent DNA repair in human embryonic kidney (HEK293T) cells expressing luciferase-tagged ELG1: Hit Confirmation. Potency, µM (doses to about 46.1 µM), without a hit: at the highest dose activity change, negative = inhibition, hits mostly inhibitors. shares compounds with ELG1 DNA repair. AID 624248, 2012. HEK293T ELG1-luciferase levels, luminescence; cells co-treated with 5-fluorouridine. 670 compounds, 68% hits; also: % is scaled to controls: 0 for no effect and ±100 for the full control effect; nearly all actives have a fitted effect of over 55% in size
Target sequence (Q96QE3 whole entry, looked up): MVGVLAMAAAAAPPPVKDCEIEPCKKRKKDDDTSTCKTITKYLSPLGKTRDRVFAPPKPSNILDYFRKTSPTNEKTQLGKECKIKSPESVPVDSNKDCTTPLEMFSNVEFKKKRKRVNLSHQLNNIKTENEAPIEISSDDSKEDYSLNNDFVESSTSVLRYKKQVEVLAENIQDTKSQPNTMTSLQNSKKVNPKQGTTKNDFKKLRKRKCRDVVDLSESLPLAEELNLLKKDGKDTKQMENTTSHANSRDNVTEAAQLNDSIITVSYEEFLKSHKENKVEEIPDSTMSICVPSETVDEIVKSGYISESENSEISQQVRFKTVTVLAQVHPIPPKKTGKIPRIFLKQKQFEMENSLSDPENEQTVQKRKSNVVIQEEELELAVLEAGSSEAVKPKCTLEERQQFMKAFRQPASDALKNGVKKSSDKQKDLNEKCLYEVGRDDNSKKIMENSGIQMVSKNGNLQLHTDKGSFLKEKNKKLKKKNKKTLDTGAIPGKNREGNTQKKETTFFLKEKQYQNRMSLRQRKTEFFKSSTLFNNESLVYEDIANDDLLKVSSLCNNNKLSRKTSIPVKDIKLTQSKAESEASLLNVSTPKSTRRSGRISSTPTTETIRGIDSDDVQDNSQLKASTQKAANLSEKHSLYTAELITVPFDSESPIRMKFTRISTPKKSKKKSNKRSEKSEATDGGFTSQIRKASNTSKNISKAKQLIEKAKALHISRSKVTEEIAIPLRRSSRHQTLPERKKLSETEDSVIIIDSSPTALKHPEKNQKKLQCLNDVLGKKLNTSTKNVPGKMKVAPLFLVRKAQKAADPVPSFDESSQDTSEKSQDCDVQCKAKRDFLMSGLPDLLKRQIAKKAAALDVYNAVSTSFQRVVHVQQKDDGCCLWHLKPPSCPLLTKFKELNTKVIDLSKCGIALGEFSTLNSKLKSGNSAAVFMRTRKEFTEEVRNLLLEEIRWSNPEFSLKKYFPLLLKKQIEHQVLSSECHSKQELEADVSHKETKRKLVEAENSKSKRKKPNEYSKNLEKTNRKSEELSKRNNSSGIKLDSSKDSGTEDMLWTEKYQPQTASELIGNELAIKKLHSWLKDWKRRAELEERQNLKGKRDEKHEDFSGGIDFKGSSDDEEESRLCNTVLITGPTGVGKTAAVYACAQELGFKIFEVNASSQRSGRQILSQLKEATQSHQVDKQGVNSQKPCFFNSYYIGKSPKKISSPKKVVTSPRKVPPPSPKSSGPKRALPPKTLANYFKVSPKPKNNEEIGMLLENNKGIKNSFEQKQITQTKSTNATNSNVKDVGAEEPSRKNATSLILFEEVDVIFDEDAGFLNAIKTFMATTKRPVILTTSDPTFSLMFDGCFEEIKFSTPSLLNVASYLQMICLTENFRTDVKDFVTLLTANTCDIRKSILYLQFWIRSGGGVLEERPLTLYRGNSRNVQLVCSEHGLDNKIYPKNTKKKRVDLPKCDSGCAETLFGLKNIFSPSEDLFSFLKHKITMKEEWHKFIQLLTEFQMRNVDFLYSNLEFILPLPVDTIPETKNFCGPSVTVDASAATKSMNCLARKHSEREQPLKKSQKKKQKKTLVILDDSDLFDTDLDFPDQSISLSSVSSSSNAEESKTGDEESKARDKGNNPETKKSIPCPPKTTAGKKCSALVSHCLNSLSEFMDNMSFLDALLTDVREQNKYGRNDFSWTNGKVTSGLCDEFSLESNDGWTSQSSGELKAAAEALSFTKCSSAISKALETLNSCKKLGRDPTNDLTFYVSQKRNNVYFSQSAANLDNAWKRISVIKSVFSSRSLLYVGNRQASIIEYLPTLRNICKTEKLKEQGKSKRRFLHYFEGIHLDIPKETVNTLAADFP
ELG1 MMS Luc = inhibits ELG1-dependent repair under MMS stimulation in HEK293T cells | shares compounds with ELG1 DNA repair | HEK293T luciferase-tagged ELG1 level, MMS stimulated | Potency, µM (titrated, usually from 46.1 µM), for inactives: at the top dose activity change, negative = inhibition, actives largely listed as inhibitors | 670 compounds, 53% hits | AID 624249; also: % is scaled to controls: 0 for no effect and ±100 for the full control effect; nearly all actives have a fitted effect of over 60% in size
ELG1 5FU viab = qHTS screen for small molecules that inhibit ELG1-dependent DNA repair: Hit Confirmation with 5FU Viability | shares compounds with ELG1 DNA repair | cell viability with 5-FU, ELG1-dependent repair | Potency, µM (titrated, usually from 46.1 µM), inactives show at the highest dose activity change, negative = viability loss, actives largely listed as cytotoxic | 670 tested, under 10 active | AID 624250, 2012;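 also: ELG1-luc HEK293T cells cotreated with 5-fluorouridine at 10 µM final; viability measured 16 h after compound addition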
ELG1 MMS cell = qHTS screen for small molecules that inhibit ELG1-dependent DNA repair: Hit Confirmation with MMS Viability; shares compounds with ELG1 DNA repair; Cell viability with MMS, ELG1-dependent DNA repair; Potency, µM (series often up to 46.1 µM), inactives show at the top dose activity change, negative = viability loss, most hits filed as cytotoxic; 670 compounds, 33% hits;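 also: ELG1-luc HEK293T cells co-treated with 10 µM MMS; viability read 16 h after compound addition; % is scaled to controls: 0 for no effect and ±100 for the full control effect; nearly all actives have a fitted effect of over 60% in size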
Cell viab unstim = qHTS screen for small molecules that inhibit ELG1-dependent DNA repair: Hit Confirmation with Unstimulated Viability Assay; shares compounds with ELG1 DNA repair; cell viability counter-screen, unstimulated, luminescence; Potency, µM (highest dose often 45.9 µM), for inactives: at the top dose activity change, negative = loss of viability, hits mostly cytotoxic; 900 compounds, 8% hits;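 also: compound exposure lasted 16 hours before reading; % is scaled to controls: 0 for no effect and ±100 for the full control effect; nearly all actives have a fitted effect of over 55% in size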
FLuc biochem = qHTS screen for small molecules that inhibit ELG1-dependent DNA repair: Hit Confirmation in Biochemical Luciferin Assay; shares compounds with ELG1 DNA repair; Potency, µM (top dose mostly 57.5 µM), without a hit: at the highest dose activity, negative = inhibition, most hits filed as inhibitors; purified firefly luciferase, luminescence counter-screen; 350 compounds, 10% hits; also: % is scaled to controls: 0 for no effect and ±100 for the full control effect
* marks the source's active call; other numbers are inactive results; ? = inconclusive; · = not tested or not shown; [ ] = remark or other dose. Calls follow the shape of the dose curve; as a rule, active = well fitted curve in the direction sought with a large enough effect; inconclusive = small, poorly fitted or top-dose-only effect, or another doubt; inactive = no such curve, though single readings can be large; an effect the other way counts as inactive or inconclusive. Potency is read from the fitted curve at half-maximal effect.

SMILES	ELG1 DNA repair	SMN2 splice up	ELG1 genotoxic	NPC1 prom act	FLuc modulator	Rab9 prom act	ELG1-Luc inh	ELG1 MMS Luc	ELG1 5FU viab	ELG1 MMS cell	Cell viab unstim	others
COc1ccc(C2C(C(C)=O)=C(C)Nc3ncnn32)cc1OC (stereo unspecified)	19.5%	1.5%	6.4%	-2.7%	0.8%	-1.9%	·	·	·	·	·
CCN(CC)C(=O)OCc1c(-c2ccccc2)ncc2ccccc12	?	·	9.9%	?	?	-2.7%	·	·	·	·	·
COc1ccccc1/C=C(\NC(=O)c1ccc(OC)c(OC)c1)C(=O)Nc1cc([N+](=O)[O-])ccc1C	0.651µM*	-10.4%[1.84 µM]	1.9%	-4.3%	0.1%	-3.2%	1.58µM*	?	?	?	11.1%	ELG1 FLuc counter=1.2%;FLuc biochem=4.2%
COc1cc2cc(CN(Cc3cccnc3)C(=O)Nc3ccccc3F)c(=O)[nH]c2cc1OC	5.8µM*	·	-4.0%	-6.2%	-5.5%	0.6%	9.97µM*	0.6%	?	-1.2%	-8.3%	ELG1 FLuc counter=-5.0%;FLuc biochem=-13.9%
O=C(CSc1nc(O)c(Cc2ccccc2F)c(=O)[nH]1)N1CCCCCC1	0.9%	5.5%	-2.3%	1.3%	0.1%	3.0%	·	·	·	·	·
COc1cc(C)c2c(=O)cc(-c3ccccc3)oc2c1	·	11.2µM*	·	·	·	·	·	·	·	·	-6.4%
